Target: NXF5
Test: pooled miR-30 sensor sort-seq; sequence = guide strand
Settings: shRNA
Note: reference of the scale not given here.

Sequence	sensor-assay potency score (higher = more potent)
ATTTCTTTCAGTGATCTTCAGG	-1.08
TTTCTTTCAGTGATCTTCAGGG	0.16
TCTTTCAGTGATCTTCAGGGTG	-0.168

Target: OAS3
Test: as above
Settings: shRNA

Sequence	sensor-assay potency score (higher = more potent)
TAGGCTGAAAGCATCCTTCTTA	0.0263
TTGAACTGGGAGTCCTTCCCGC	-0.289
TTCTCTACGAACTCCTTCCGCG	-0.635
TTTGTTCTGAGCCGCAACCTGG	-1.14
TACCAGTGCTTCACCAGCCGGA	-0.364
TTGTAGTCCGTGAAGCAGTTGA	-0.0592
TTCAGAATCACAGCCACCCTTG	-0.336
TGTAGCTCTGTGAAGCAGGTGG	0.189
TAGACTTGAGAGCTGGGCCTGG	-0.478
TTGACCGTCCAGTAGACACAGA	-0.525
TTTGGTGCCAGAACTGAGCTGC	0.736
TTCAACATCACAGCCATCCCTT	-0.469

— the OligoGym collection
